# Experimental data as given in PubChem BioAssay AID449762 (Southern Research Specialized Biocontainment Screening …, 2010).
# The campaign covered roughly 330,000 compounds. About 1,900 (0.58%) were called active. About 4% were inconclusive and are not listed. Rule as the data show it: inconclusive = inhibition above about 70% without an active follow-up result; inactive = below that. Only a sample is shown. Entries with a potency or affinity are not part of this list.
# Test: M. tuberculosis growth inhibition, HTS (AID 449762);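 also: bacterial growth assessed after seven days of incubation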
# Conditions: M. tuberculosis H37Rv growth inhibition, 7H9 media; at 25 µM; hits give high values
row,Compound,inhibition
1,CCOC(=O)c1c(C)[nH]c(C(=O)OCC(=O)NCc2ccc(F)cc2)c1C,-3.74% (inactive)
2,COc1ccc(Nc2nc(-c3sc(C)nc3C)cs2)cc1,11.6% (inactive)
3,COc1ccc(OC)c(Nc2nc(-c3sc(N)nc3C)cs2)c1,65.1% (inactive)
4,CCNC(=O)N(CCOC)CC1CCCN(C2Cc3ccccc3C2)C1 (stereo not given),-1.33% (inactive)
5,Cc1cccc(CCNS(=O)(=O)c2ccc(S(=O)(=O)N3CCC(C)CC3)cc2)c1,-1.34% (inactive)
6,COC1=C(c2ccccc2)C(=O)c2ccccc2C1=O,5.34% (inactive)
7,O=C1C(=C(O)c2ccccc2)C(=O)c2ccccc21,4.16% (inactive)
8,CC(=O)Nc1ccc(S(=O)(=O)NC2(C(F)(F)F)NC(=O)N(c3ccccc3F)C2=O)cc1 (stereo not given),-8.69% (inactive)
9,Cc1cc(OCCCCOc2ccc(S(N)(=O)=O)c(C)c2)ccc1S(N)(=O)=O,20.1% (inactive)
10,CCOc1ccc2c(c1)C(=O)c1cc(OCC(=O)O)ccc1-2,1.9% (inactive)
11,CCc1cc(=O)oc2cc(C)cc(OC(=O)c3ccco3)c12,4.45% (inactive)
12,CCc1nnc(NC(=O)c2c(C)nn(-c3ccccc3)c2Cl)s1,25.5% (inactive)
13,Cc1nn(-c2ccccc2)c(Cl)c1C(=O)Nc1nnc(C2CCCC2)s1,38.7% (inactive)
14,O=C(NCc1ccccc1)Nc1cccn(Cc2cccc(F)c2)c1=O,5.8% (inactive)
15,COC(=O)[C@@]1(Cc2ccccc2)C=C[C@@H](C)N1C(C)=O,-1.39% (inactive)
16,CC(NC(=S)NCCN1CCOCC1)C12CC3CC(CC(C3)C1)C2 (stereo not given),-0.91% (inactive)
17,COC(=O)C1=C(C)N(Cc2ccccc2)C(=NCc2ccccc2)N[C@H]1c1ccccc1,28.6% (inactive)
18,COC(=O)C1=C(C)N(Cc2ccccc2)C(=NCc2cc(OC)c(OC)c(OC)c2)N[C@H]1c1ccccc1,-1.97% (inactive)
19,CSc1ncccc1C(=O)NCc1ccc(C)cc1,-4.41% (inactive)
20,COC(=O)c1ccc(Cn2cc(C(F)(F)F)ccc2=O)cc1,38.8% (inactive)
21,O=c1c([N+](=O)[O-])cc(C(F)(F)F)cn1Cc1c(Cl)cccc1Cl,27.9% (inactive)
22,Cc1c(S(=O)(=O)Nc2ccc(Br)cc2)c(=O)n(C)c(=O)n1C,1.85% (inactive)
23,C=C(C)c1cccc(C(C)(C)NC(=O)N(Cc2ccccc2)Cc2ccco2)c1,0.97% (inactive)
24,Cc1c(CCC(=O)NCCCn2ccnc2)c(=O)oc2cc3occ(C(C)(C)C)c3cc12,19.4% (inactive)

row,Compound,inhibition
1,Cc1coc2c(C)c3oc(=O)c(CCC(=O)NCCCn4ccnc4)c(C)c3cc12,3.77% (inactive)
2,CCc1cccc(NS(=O)(=O)c2ccc3c(c2)N(C)CCO3)c1,3.34% (inactive)
3,CC1=C(C(=O)OCCC#N)C(c2cc3c(cc2Br)OCO3)NC(=O)N1 (stereo not given),0.64% (inactive)
4,C=CCNC(=S)N/N=C(\C)c1cccnc1,-7.58% (inactive)
5,CCCCCCCCCC(=O)N/N=C(\C)c1cccnc1,22.8% (inactive)
6,C=CCNC(=S)N/N=C(\C)c1cccc(NC(C)=O)c1,-1.22% (inactive)
7,CCCCCCCCC(=O)N/N=C(\C)c1cccnc1,7.1% (inactive)
8,Cc1cc(C(=O)N2CCCC(N3CCN(c4cccc(C(F)(F)F)c4)CC3)C2)nn1C (stereo not given),5.35% (inactive)
9,CC(Oc1ccc(Cl)cc1)C(=O)N(C)CC(=O)Nc1ccc(N2CCOCC2)cc1 (stereo not given),-7.54% (inactive)
10,COc1ccc(C(=O)N/N=C/c2ccc(OC)c(CN3CCCc4ccccc43)c2)cc1,8.38% (inactive)
11,O=C(Oc1cccc(OC(=O)c2ccco2)c1)c1ccco1,14.2% (inactive)
12,CC1=CC(C)(C)Nc2ccc(OC(=O)c3ccco3)cc21,4.65% (inactive)
13,O=C(NCCCN1CCOCC1)Nc1ccc(Cc2ccc(NC(=O)NCCCN3CCOCC3)cc2)cc1,-4.04% (inactive)
14,O=C(O)c1cccnc1SCC(=O)N1CCCc2ccccc21,-17% (inactive)
15,COc1ccccc1N1CCN(C(=O)CNC(=O)c2ccc(Cl)cc2Cl)CC1,4.89% (inactive)
16,CCn1c(/C=C/N(C)c2ccccc2)[n+](CC)c2ccc(Cl)cc21,0.68% (inactive)
17,CC[n+]1c(/C=C/N(C)c2ccccc2)sc2ccc(Cl)cc21,0.95% (inactive)
18,CCCC(C)NC(=O)c1c2c(nc3ccccc13)CCC2 (stereo not given),-4.36% (inactive)
19,O=C(Oc1cc2oc(=O)c3c(c2cc1Cl)CCCC3)c1cccs1,9.78% (inactive)
20,Cc1cc(OC(=O)c2ccco2)c2c3c(c(=O)oc2c1)CCC3,-2.68% (inactive)
21,CN(C)c1c(N)c(=O)oc2ccccc12,-9.33% (inactive)
22,CCCCNc1c(-c2ccc(OC)c(SC3CCCCC3)c2)nc2ccc(Cl)cn12,8.29% (inactive)
23,COc1ccc(-c2nc3ccc(C)cn3c2NCc2ccccc2)cc1SC1CCCCC1,5.05% (inactive)
24,CN(CC(O)COCc1ccccc1F)C1CCCCC1 (stereo not given),-0.04% (inactive)

row,Compound,inhibition
1,Cc1ccc(C(=O)O/N=C\c2ccc(N3CCOCC3)c([N+](=O)[O-])c2)cc1,0.26% (inactive)
2,O=C(O/N=C\c1ccc(N2CCCCC2)c([N+](=O)[O-])c1)c1c(F)cccc1F,2.52% (inactive)
3,O=C(Cn1cnc([N+](=O)[O-])n1)c1ccccc1,0.7% (inactive)
4,COc1ccc(Nc2cc(Nc3cccc(OC)c3)ncn2)cc1,0.6% (inactive)
5,O=C(O)c1cccc(N/N=C/c2ccc(OC(F)(F)F)cc2)c1,4.3% (inactive)
6,Cc1nc2scc(-c3ccc(Cl)cc3)c2c(=O)n1N,-5.38% (inactive)
7,Cc1nc2scc(-c3ccc(C(C)C)cc3)c2c(=O)n1N,6.8% (inactive)
8,CCOc1ccc(N2C(=O)CCC2=O)cc1,-7.32% (inactive)
9,C1=Nc2ccccc2CN1c1ccccc1,-10.9% (inactive)
10,CCCc1cc(N2CCC(C(N)=O)CC2)nc(-c2ccccc2)n1,5.28% (inactive)
11,Nc1nc2ccccc2n1/N=C/c1cccnc1,-4.9% (inactive)
12,COc1ccc(/C=N/n2c(N)nc3ccccc32)cc1OC,4.73% (inactive)
13,Cc1ccc(C(=O)Nc2nc(C(C)(C)C)cs2)s1,56.8% (inactive)
14,Clc1ccc2nc(-c3ccncc3)cc(-c3ccccc3)c2c1,3.77% (inactive)
15,Cc1ccc2nc(-c3ccc(NS(C)(=O)=O)cc3)cc(-c3ccccc3)c2c1,0.07% (inactive)
16,COc1ccc(S(=O)(=O)N2CCN(C(=O)c3ccco3)CC2)cc1C(C)(C)C,-13.2% (inactive)
17,Cc1cccc(Sc2ccc([N+](=O)[O-])cc2[N+](=O)[O-])n1,19.9% (inactive)
18,Cc1cc(C)nc(Sc2ccc([N+](=O)[O-])cc2[N+](=O)[O-])n1,0.29% (inactive)
19,C/C(=C\C(=O)c1ccc(C)o1)Nc1ccc(C(=O)O)cc1C,-5.52% (inactive)
20,COc1ccc(OC)c(N/C(C)=C/C(=O)c2ccc(C)o2)c1,5.43% (inactive)
21,Cc1ccn2c(-c3csc(NCc4ccco4)n3)c(C)nc2c1,7.31% (inactive)
22,Cc1nc2sccn2c1-c1csc(NCc2ccccc2)n1,54.7% (inactive)
23,O=C(COC(=O)CCN1C(=O)c2ccccc2C1=O)Nc1ccccc1[N+](=O)[O-],-0.89% (inactive)
24,Cc1ccc(NC(=O)C2C3/C=C\CCCCC32)cc1 (stereo not given),-6.56% (inactive)

row,Compound,inhibition
1,O=C(Nc1ccccc1)C1C2/C=C\CCCCC21 (stereo not given),5.24% (inactive)
2,Cc1cc(F)ccc1S(=O)(=O)N1CCCOC1CNC(=O)C(=O)NC1CCCCC1 (stereo not given),-6.82% (inactive)
3,CCOC(=O)N1CCN(c2c(NCCCN3CCCCCC3)c(=O)c2=O)CC1,1.01% (inactive)
4,CCOC(=O)/C(=N/Nc1ccccc1)N1CCCc2ccccc21,0.18% (inactive)
5,CCOC(=O)/C(=N/Nc1ccccc1OC)N1CCCc2ccccc21,0.45% (inactive)
6,Cc1ccc(S(=O)(=O)Cc2sc3ccccc3[n+]2C)cc1,-1.05% (inactive)
7,COc1ccc(NC(=O)C(CC(=O)O)Cc2ccccc2)cc1 (stereo not given),-9.83% (inactive)
8,Cc1ccc(SCCNC(=O)/C=C/c2ccc(Cl)cc2)cc1,-7.24% (inactive)
9,CC(=O)c1ccc(-c2ccc(/C=C(/Sc3n[nH]c(C)n3)C(=O)O)o2)cc1,-2.81% (inactive)
10,Cc1nc(S/C(=C/c2ccc(-c3ccc(C(=O)O)cc3)o2)C(=O)O)n[nH]1,-0.51% (inactive)
11,CCCN1CCN(C(=O)c2ccc(CS(=O)c3ccc(Cl)cc3)o2)CC1 (stereo not given),-5.84% (inactive)
12,Cc1ccc(C(=O)N(c2ccccn2)C(C)c2ccco2)cc1C (stereo not given),6.78% (inactive)
13,c1ccc(-c2nc(CSc3nnc(-c4cccs4)o3)cs2)cc1,3.49% (inactive)
14,Cc1ccc(Nc2nc(CSc3n[nH]c(N)n3)cs2)cc1,0.79% (inactive)
15,CCc1ccc(NC(=O)C(NS(=O)(=O)c2ccc3c(c2)CCN3C(C)=O)C(C)C)cc1 (stereo not given),0.33% (inactive)
16,CCN(CC)c1nc(Nc2ccc([N+](=O)[O-])cc2)nc(N(CC)CC)n1,6% (inactive)
17,Cc1ccc(Nc2nc(N)c3ccccc3n2)cc1Cl,11.2% (inactive)
18,Cc1ccc(NC(=O)c2ccsc2)cc1NS(C)(=O)=O,-6.89% (inactive)
19,C=CCc1c(C)nc(C)nc1N/N=C/c1ccc([N+](=O)[O-])cc1,-6.42% (inactive)
20,O=C(Cn1c(=O)c2cccn2c2cccnc21)N1CCN(c2ccc(Cl)cc2)CC1,0.96% (inactive)
21,CN1CCN(C(=O)CCn2c(=O)c3cccn3c3cccnc32)CC1,6.95% (inactive)
22,Cc1ccc(CN2CCC(c3nc4ccc(Cl)cc4[nH]3)CC2)cc1,2.51% (inactive)
23,Cc1cc2nc(C3CCN(Cc4nnnn4Cc4ccccc4)CC3)[nH]c2cc1C,34% (inactive)
